# According to the supplement of paper PMC4380459:
# Test system: tubulin (bovine brain)
# Experiment: tubulin polymerization end-point dOD, fold change relative to DMSO vehicle; higher = more polymerization (stabilization)
# Details: 50 µM; 60 min; 37 °C
# Experimental: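 In-vitro tubulin polymerization assay (Cytoskeleton HTS kit) with 4 mg/ml bovine brain tubulin in G-PEM buffer and compound at 50 uM (0.5% DMSO). Turbidity was read at 340 nm every minute for 1 h at 37 C. The end-point change in OD (dOD) was converted to % fold change relative to the DMSO vehicle (0%), and runs were scaled using DMSO and Taxol controls. The paper calls >20% an effect, 20-40% weak and >40% strong; positive values mean stabilization, negative values destabilization. Scale: negative = destabilization.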
row,Compound,tubulin polymerization end-point dOD
1,Cc1cc2nc(/C=C/c3ccsc3)sc2cc1C,237%
2,O=c1c(Cl)c(N2CC=C(c3ccccc3)CC2)cnn1-c1nc2ccccc2[nH]1,-22.9%
3,O=C(Nc1ncc(Cc2ccc(Cl)cc2)s1)c1cnccn1,-97.6%
4,CCOc1ccc2nc(SCC(=O)Nc3ccccc3CC)c(C#N)cc2c1,-22.2%
5,COc1ccc(/C=N/NC(=O)c2cccc(F)c2)cc1I,10.5%
6,O=C1CCCN1Cc1ccc(-c2ccccc2CNc2ncccn2)cc1,-32.9%
7,CC(=O)c1c(C)cc(C)c(CSc2nnc(-c3ccc(F)cc3)n2C)c1C,-75.9%
8,Cc1cc2cc3c(cc2nc1SCC(=O)NCCc1ccccc1)OCCO3,130%
9,Cc1ccc(C(=O)Nc2nc3ccc(Oc4ccccc4)cc3s2)cn1,15.6%
10,O=c1[nH]c(/C=C/c2ccccc2F)nc2ccccc12,21.3%
11,COc1ccccc1-n1c(SCC(=O)Nc2nccs2)nnc1-c1cccnc1,5.05%
12,O=C(NC1=NCCS1)c1sc2cccc(F)c2c1COc1ccccc1,34.2%
13,COc1ccc2cc(CNc3ncnc4[nH]ncc34)ccc2c1,-12.6%
14,CCc1cc2cc(OC)ccc2nc1SCC(=O)Nc1ccccc1Cl,-96.6%
15,CCc1cc2cc3c(cc2nc1SCC(=O)NCCc1ccccc1)OCO3,387%
16,O=C(Nc1ncc(Cc2ccccc2Br)s1)c1cccnc1,-64.1%
17,CCc1nc(SCC(=O)Nc2ccc(N(CC)CC)c(C)c2)c2ccccc2n1,-34%
18,O=C(Nc1ccccc1Cl)N(Cc1cccs1)Cc1cc2cc3c(cc2[nH]c1=O)OCCO3,-17.8%
19,COc1ccc2cc(CN(Cc3ccco3)C(=O)c3cccs3)c(=O)[nH]c2c1,91.2%
20,Cc1cc2nc(-c3ccc(SCC#N)nc3)[nH]c2cc1C,51.8%

row,Compound,tubulin polymerization end-point dOD
1,CS(=O)(=O)c1ccc(C(=O)Nc2ncc(Cc3cccc(Cl)c3Cl)s2)cc1,-8.57%
2,Oc1ccccc1-c1nc2cnccn2c1NCc1ccc2c(c1)OCO2,-6.54%
3,Cc1ccc(C2=NN(C(=O)c3ccncc3)C(c3ccccc3F)C2)cc1 (stereo not given),-4.53%
4,CCOC(=O)c1[nH]c(C)c(C(=O)c2cc(F)ccc2F)c1C,5.16%
5,COc1ccc(/C(C)=N/Nc2cc[nH+]c3cc(Cl)ccc23)cc1OC,3.81%
6,Cc1ccc(C(=O)CSc2nc3c(C)cccc3cc2C#N)cc1,-15.2%
7,CN(C)c1ncc(C(=O)Nc2ccc(Oc3ccc4c(c3)OCO4)cc2)cn1,8.04%
8,CCc1nnc(NC(=O)CSc2cc(C)c3cc(C)cc(C)c3n2)s1,19.7%
9,O=C(Nc1ccc2c(c1)OCCO2)C(=O)Nc1ccccc1Cl,13.5%
10,Cc1ccc(/C=N/NC(=O)C2COc3ccccc3O2)s1 (stereo not given),5.76%
11,C=CCOc1ccccc1NC(=O)c1cc(-c2c(C)nn(C)c2C)n[nH]1,-31.9%
12,COc1ccc(/C=N/NC(=O)c2cccc(F)c2)cc1Br,-16.1%
13,Cc1ccc(/C=N\NC(=O)c2cccc(Cl)c2)cc1,3.13%
14,COc1cc(Br)c(-c2cc3cc(Cl)ccc3oc2=O)cc1OC,77.7%
15,CCCC(NC(=O)c1cnc(SC)nc1)c1ccc2c(c1)OCCO2 (stereo not given),2.16%
16,CCc1ccc2nc(SCC(=O)Nc3ccccc3N3CCOCC3)c(C#N)cc2c1,-7.7%
17,COc1cccc2sc(NC(=O)C3CN(C(C)=O)c4ccccc4O3)nc12 (stereo not given),-38.1%
18,COc1cn(-c2ccccc2)nc1C(=O)N1CCc2ccccc21,-57.4%
19,COc1ccc(Br)cc1-c1nc(CN2C(=O)NC(C)(c3ccccc3)C2=O)cs1 (stereo not given),88.8%
20,O=C(Nc1ccc(N2CCCC2)cc1)C1COc2ccc(Cl)cc2C1 (stereo not given),19.2%
